# According to PubChem BioAssay AID720651 (The Scripps Research Institute Molecular Screening Center, 2013):
# This is one part of the list. Calls of active or inactive are those of the source. No rule for the calls is given here.
# Assay: binds r(CAG) RNA repeats in late stage dose response, late-stage follow-up, biochemical, fluorescence, dose response, powder samples (AID 720651)
# Conditions: r(CAG) RNA TO-PRO-1 dye displacement
smiles,measurement,value
O=C1CC(=O)N(Cc2ccccc2)C(=O)N1CCCCCCN1C(=O)CC(=O)N(Cc2ccccc2)C1=O,IC50,1440 nM (active)
